The molecules below were run against Torsin-1A (Homo sapiens) (UniProt O14656) (assay: torsin A binders from cell lysate, primary screen, small-molecule microarray, wild-type, 635/667 nm (AID 1149)). Settings: COS7 hTOR1A-WT lysate, 635 nm fluorescence, higher = more signal.
Sequence of Torsin-1A (Homo sapiens) (O14656 whole entry, looked up): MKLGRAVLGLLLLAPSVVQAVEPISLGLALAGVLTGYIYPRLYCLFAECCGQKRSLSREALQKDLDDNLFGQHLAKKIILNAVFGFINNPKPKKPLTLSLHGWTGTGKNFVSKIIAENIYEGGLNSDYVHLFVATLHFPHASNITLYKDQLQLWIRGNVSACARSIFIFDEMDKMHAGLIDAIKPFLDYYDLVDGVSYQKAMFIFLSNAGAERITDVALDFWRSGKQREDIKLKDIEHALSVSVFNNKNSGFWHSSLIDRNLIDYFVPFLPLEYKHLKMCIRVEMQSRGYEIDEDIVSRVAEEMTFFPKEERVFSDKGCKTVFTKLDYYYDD
`CC(C)=CCCC(C)=CCON=C1C[C@@H](O)[C@@H](O)[C@@H]2[C@@H]3C(=O)N(C[C@@H]4CCCO4)C(=O)[C@@H]3CC[C@H]12` showed a composite z-score of 1.4. In the case of `O=C1OCCC=C1C(O)CCc1ccccc1` (stereo unspecified), the composite z-score is reported as -0.0693. `COCOc1ccc(Br)cc1C(=O)[C@@H]1O[C@H]1c1cccc(OC)c1` showed a composite z-score of 0.736. Molecule `CC(C)=CCCC(C)=CCON=C1C[C@@H](O)[C@@H](O)[C@@H]2[C@@H]3C(=O)N(Cc4ccccc4)C(=O)[C@@H]3CC[C@H]12` has a composite z-score of 0.23. Molecule `COC(=O)[C@@H]1CC[C@H](C)[C@@H](c2ccc(C)cc2)N1C(=O)c1ccc(C=NOCC[C@@H]2C=C[C@H](OC(C)=O)[C@@H](COC(C)=O)O2)cc1` has a composite z-score of 0.612. In the case of `CON=C1[C@H]2CCn3c(=O)n(-c4ccccc4)c(=O)n3[C@H]2[C@H](O)[C@@H]2O[C@H]12`, the composite z-score is reported as 0.144. `CO[C@@H]1C=CCC(=O)N[C@@H](C)C(=O)OC[C@@H](OC)[C@H](C)CCCC(=O)OC[C@H]1C` showed a composite z-score of 3.16. For `O=C1C[C@@H](O)[C@@H](O)[C@@H]2[C@@H]3C(=O)N(C[C@@H]4CCCO4)C(=O)[C@@H]3CC[C@@H]12`, the composite z-score was 0.232. `CON=C[C@@H](C)[C@H](OCc1ccccc1)C(C)C` was tested, and the composite z-score was 0.537. Molecule `COC(=O)CC=C[C@@H](C)[C@@H]1C=C[C@H](O)[C@@H](CO)O1` has a composite z-score of 0.473. Molecule `Cc1ccc(S(=O)(=O)n2c3ccccc3c3nnc(C(=O)c4ccccc4)nc32)cc1` has a composite z-score of 0.0855. With `CC(C)CON=C1C[C@@H](O)[C@@H](O)[C@@H]2[C@@H]3C(=O)N(c4ccc(F)cc4F)C(=O)[C@@H]3CC[C@H]12` the composite z-score was 0.224. In the case of `CC(CCN1CCc2nc(-c3ccccc3)c(-c3ccccc3)cc2C1)=NOC[C@@H](O)COCc1ccco1`, the composite z-score is reported as 1.15. Molecule `COc1cccc([C@H]2Oc3ccc(OC)cc3C(=NOC[C@@H](O)COCc3ccco3)[C@@H]2O)c1` has a composite z-score of -1.7. Molecule `CC(CCN1CCCCc2nc(C)c(C)cc21)=NOC[C@@H](C)[C@H](OCc1ccccc1)C(C)C` has a composite z-score of -1.62. `O=C(NN=C1C[C@@H](O)[C@@H](O)[C@@H]2[C@@H]3C(=O)N(C[C@@H]4CCCO4)C(=O)[C@@H]3CC[C@H]12)OCc1ccccc1` gave a composite z-score of 0.146. In the case of `COC(=O)[C@H]1[C@@H](O)[C@@]2(O)c3ccccc3O[C@@]2(c2ccccc2)[C@@H]1c1ccccc1`, the composite z-score is reported as -0.225. For `CC(C)(C)N1C(=O)[C@H]2[C@H]3[C@H](O)[C@H](O)CC(=NO[C@@H]4O[C@H](CO)[C@@H](O)[C@H](O)[C@H]4O)[C@H]3CC[C@H]2C1=O`, the composite z-score was 0.462. `CC(C)CON=C1C[C@@H](O)[C@@H](O)[C@@H]2[C@@H]3C(=O)N(C[C@@H]4CCCO4)C(=O)[C@@H]3CC[C@@H]12` showed a composite z-score of -0.25. For `CC=CC1=C(CO)C(=O)[C@@H]2O[C@@H]2C1=O`, the composite z-score was 0.0039. `C[C@@H](c1ccccc1)N1C(=O)[C@H]2[C@H]3[C@H](O)[C@H](O)CC(=NOCc4ccccc4)[C@H]3CC[C@H]2C1=O` showed a composite z-score of -0.0911. `C[C@H](ON=C1[C@H]2CCn3c(=O)n(-c4ccccc4)c(=O)n3[C@H]2[C@H](O)[C@@H]2O[C@H]12)c1cn([C@H](CO)Cc2ccccc2)nn1` gave a composite z-score of 0.421. `C[C@H]1COC(=O)[C@@H]2CCCN2C(=O)[C@@H](C)COC(=O)[C@H](Cc2ccccc2)NC1=O` was tested, and the composite z-score was 0.146. `CCOC(=O)CCN1C(=O)[C@H]2[C@H]3[C@H](O)[C@H](O)CC(=NNC(=O)OCc4ccccc4)[C@@H]3CC[C@H]2C1=O` was tested, and the composite z-score was 0.701. For `CC(C)=CCCC(C)=CCON=C1C[C@@H](O)[C@@H](O)[C@@H]2[C@@H]3C(=O)N(c4cccc(Oc5ccccc5)c4)C(=O)[C@@H]3CC[C@@H]12`, the composite z-score was -0.38.

What follows are molecules tested against Torsin-1A (Homo sapiens) (UniProt O14656) (assay: small-molecule binders of mutant TOR1A in lysate, primary screen, cell lysate, small-molecule microarray, COS7 lysate, 635/667 nm fluorescence (AID 1150;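 further: score pools 667 nm emission and signal to noise measuring lysate protein binding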)). Settings: COS7 hTOR1A mutant lysate, 635 nm fluorescence, higher = more signal.
With `CCOC(=O)[C@H](Cc1ccccc1)NC(=O)CCC1CC(OC(=O)NCc2cccc3ccccc23)CC2(CCCC(COC(=O)NCCC(C)C)O2)O1` (stereo partly specified) the composite z-score was -0.359. `CC(C)CON=C1[C@H]2CCn3c(=O)n(Cc4cc5c(cc4Cl)OCO5)c(=O)n3[C@H]2[C@H](O)[C@@H]2O[C@H]12` showed a composite z-score of 0.49. Molecule `CC(CCC(=O)OC[C@H]1O[C@H](C#Cc2ccccc2)C=C[C@@H]1Oc1ccc(C)cc1)=NO[C@H](C)c1cn([C@H](CO)Cc2ccccc2)nn1` has a composite z-score of 0.683. With `COc1ccc(COC(=O)NN=C2C[C@@H](O)[C@@H](O)[C@@H]3[C@@H]4C(=O)N(c5ccc(F)cc5F)C(=O)[C@@H]4CC[C@H]23)cc1` the composite z-score was 0.627. Work on `C#CCCCON=C1[C@H]2CCn3c(=O)n(C)c(=O)n3[C@H]2[C@H](O)[C@@H]2O[C@H]12` yielded a composite z-score of 0.693. Molecule `CC(C)=CCCC(C)=CCON=C1C[C@@H](O)[C@@H](O)[C@@H]2[C@@H]3C(=O)N(C(C)(C)C)C(=O)[C@@H]3CC[C@@H]12` has a composite z-score of 0.764. `CCN1C(=O)[C@H]2[C@H]3[C@H](O)[C@H](O)CC(=O)[C@@H]3CC[C@H]2C1=O` was tested, and the composite z-score was 0.344. `O=C1CCCC=C1C(O)CCOC(c1ccccc1)(c1ccccc1)c1ccccc1` (stereo unspecified) was tested, and the composite z-score was -0.0854. `COC(=O)CC=C[C@@H](C)[C@@H](C=NOC[C@H]1O[C@H](c2ccccc2)C=C[C@@H]1Oc1ccc(OC)cc1)NS(=O)(=O)c1ccc(C)cc1` showed a composite z-score of 0.339. Molecule `CC(CCN1CCCc2nc(C)c(C)cc21)=NO[C@@H](C)c1cc(-c2c(C)cc(C)cc2C)no1` has a composite z-score of -0.184. Work on `CO[C@H](C1CCCCC1)[C@H](C)C=CCC(=O)OCCCc1ccccc1` yielded a composite z-score of 0.171. For `CC(C)=CCCC(C)=CCON=C1C[C@@H](O)[C@@H](O)[C@@H]2[C@@H]3C(=O)N(C[C@@H]4CCCO4)C(=O)[C@@H]3CC[C@H]12`, the composite z-score was 1.33. In the case of `O=C1OCCC=C1C(O)CCc1ccccc1` (stereo unspecified), the composite z-score is reported as 0.0478. `COCOc1ccc(Br)cc1C(=O)[C@@H]1O[C@H]1c1cccc(OC)c1` was tested, and the composite z-score was 0.437. Molecule `CC(C)=CCCC(C)=CCON=C1C[C@@H](O)[C@@H](O)[C@@H]2[C@@H]3C(=O)N(Cc4ccccc4)C(=O)[C@@H]3CC[C@H]12` has a composite z-score of 0.0793. `COC(=O)[C@@H]1CC[C@H](C)[C@@H](c2ccc(C)cc2)N1C(=O)c1ccc(C=NOCC[C@@H]2C=C[C@H](OC(C)=O)[C@@H](COC(C)=O)O2)cc1` gave a composite z-score of 0.481. Work on `CON=C1[C@H]2CCn3c(=O)n(-c4ccccc4)c(=O)n3[C@H]2[C@H](O)[C@@H]2O[C@H]12` yielded a composite z-score of 0.606. With `CO[C@@H]1C=CCC(=O)N[C@@H](C)C(=O)OC[C@@H](OC)[C@H](C)CCCC(=O)OC[C@H]1C` the composite z-score was 2.84. Molecule `O=C1C[C@@H](O)[C@@H](O)[C@@H]2[C@@H]3C(=O)N(C[C@@H]4CCCO4)C(=O)[C@@H]3CC[C@@H]12` has a composite z-score of 0.206. Work on `CON=C[C@@H](C)[C@H](OCc1ccccc1)C(C)C` yielded a composite z-score of -0.253. `COC(=O)CC=C[C@@H](C)[C@@H]1C=C[C@H](O)[C@@H](CO)O1` was tested, and the composite z-score was 0.448. Molecule `Cc1ccc(S(=O)(=O)n2c3ccccc3c3nnc(C(=O)c4ccccc4)nc32)cc1` has a composite z-score of -0.292. `CC(C)CON=C1C[C@@H](O)[C@@H](O)[C@@H]2[C@@H]3C(=O)N(c4ccc(F)cc4F)C(=O)[C@@H]3CC[C@H]12` was tested, and the composite z-score was -0.0086. Molecule `CC(CCN1CCc2nc(-c3ccccc3)c(-c3ccccc3)cc2C1)=NOC[C@@H](O)COCc1ccco1` has a composite z-score of 1.25. Work on `COc1cccc([C@H]2Oc3ccc(OC)cc3C(=NOC[C@@H](O)COCc3ccco3)[C@@H]2O)c1` yielded a composite z-score of -1.38. Work on `CC(CCN1CCCCc2nc(C)c(C)cc21)=NOC[C@@H](C)[C@H](OCc1ccccc1)C(C)C` yielded a composite z-score of -1.49. In the case of `O=C(NN=C1C[C@@H](O)[C@@H](O)[C@@H]2[C@@H]3C(=O)N(C[C@@H]4CCCO4)C(=O)[C@@H]3CC[C@H]12)OCc1ccccc1`, the composite z-score is reported as 0.219. Molecule `COC(=O)[C@H]1[C@@H](O)[C@@]2(O)c3ccccc3O[C@@]2(c2ccccc2)[C@@H]1c1ccccc1` has a composite z-score of 0.258. Molecule `CC(C)(C)N1C(=O)[C@H]2[C@H]3[C@H](O)[C@H](O)CC(=NO[C@@H]4O[C@H](CO)[C@@H](O)[C@H](O)[C@H]4O)[C@H]3CC[C@H]2C1=O` has a composite z-score of 0.0791. Molecule `CC(C)CON=C1C[C@@H](O)[C@@H](O)[C@@H]2[C@@H]3C(=O)N(C[C@@H]4CCCO4)C(=O)[C@@H]3CC[C@@H]12` has a composite z-score of 0.0844. `CC=CC1=C(CO)C(=O)[C@@H]2O[C@@H]2C1=O` showed a composite z-score of -0.579. `C[C@@H](c1ccccc1)N1C(=O)[C@H]2[C@H]3[C@H](O)[C@H](O)CC(=NOCc4ccccc4)[C@H]3CC[C@H]2C1=O` gave a composite z-score of 0.651. In the case of `C[C@H](ON=C1[C@H]2CCn3c(=O)n(-c4ccccc4)c(=O)n3[C@H]2[C@H](O)[C@@H]2O[C@H]12)c1cn([C@H](CO)Cc2ccccc2)nn1`, the composite z-score is reported as 0.295. Molecule `C[C@H]1COC(=O)[C@@H]2CCCN2C(=O)[C@@H](C)COC(=O)[C@H](Cc2ccccc2)NC1=O` has a composite z-score of 0.0507. `CCOC(=O)CCN1C(=O)[C@H]2[C@H]3[C@H](O)[C@H](O)CC(=NNC(=O)OCc4ccccc4)[C@@H]3CC[C@H]2C1=O` was tested, and the composite z-score was 0.672. In the case of `CC(C)=CCCC(C)=CCON=C1C[C@@H](O)[C@@H](O)[C@@H]2[C@@H]3C(=O)N(c4cccc(Oc5ccccc5)c4)C(=O)[C@@H]3CC[C@@H]12`, the composite z-score is reported as 0.0864.

Source: PubChem BioAssay
